According to PMC4336329 (PLoS ONE, 2015):
In all, about 310,000 compounds went through this assay and about 14,000 (4.5%) showed an effect of 50% or more. Effects have a minus sign here. The sample holds strong results, similar compounds and a random draw of the others, so the mix is not that of the screen.

Each compound was assayed against human ether-à-go-go-related gene (hERG) potassium channel (human, UniProt Q12809) (assay: primary screen, population patch clamp on CHO cells stably expressing hERG; higher = less effect of the substance).
Chain of human ether-à-go-go-related gene (hERG) potassium channel (Q12809 whole entry, looked up): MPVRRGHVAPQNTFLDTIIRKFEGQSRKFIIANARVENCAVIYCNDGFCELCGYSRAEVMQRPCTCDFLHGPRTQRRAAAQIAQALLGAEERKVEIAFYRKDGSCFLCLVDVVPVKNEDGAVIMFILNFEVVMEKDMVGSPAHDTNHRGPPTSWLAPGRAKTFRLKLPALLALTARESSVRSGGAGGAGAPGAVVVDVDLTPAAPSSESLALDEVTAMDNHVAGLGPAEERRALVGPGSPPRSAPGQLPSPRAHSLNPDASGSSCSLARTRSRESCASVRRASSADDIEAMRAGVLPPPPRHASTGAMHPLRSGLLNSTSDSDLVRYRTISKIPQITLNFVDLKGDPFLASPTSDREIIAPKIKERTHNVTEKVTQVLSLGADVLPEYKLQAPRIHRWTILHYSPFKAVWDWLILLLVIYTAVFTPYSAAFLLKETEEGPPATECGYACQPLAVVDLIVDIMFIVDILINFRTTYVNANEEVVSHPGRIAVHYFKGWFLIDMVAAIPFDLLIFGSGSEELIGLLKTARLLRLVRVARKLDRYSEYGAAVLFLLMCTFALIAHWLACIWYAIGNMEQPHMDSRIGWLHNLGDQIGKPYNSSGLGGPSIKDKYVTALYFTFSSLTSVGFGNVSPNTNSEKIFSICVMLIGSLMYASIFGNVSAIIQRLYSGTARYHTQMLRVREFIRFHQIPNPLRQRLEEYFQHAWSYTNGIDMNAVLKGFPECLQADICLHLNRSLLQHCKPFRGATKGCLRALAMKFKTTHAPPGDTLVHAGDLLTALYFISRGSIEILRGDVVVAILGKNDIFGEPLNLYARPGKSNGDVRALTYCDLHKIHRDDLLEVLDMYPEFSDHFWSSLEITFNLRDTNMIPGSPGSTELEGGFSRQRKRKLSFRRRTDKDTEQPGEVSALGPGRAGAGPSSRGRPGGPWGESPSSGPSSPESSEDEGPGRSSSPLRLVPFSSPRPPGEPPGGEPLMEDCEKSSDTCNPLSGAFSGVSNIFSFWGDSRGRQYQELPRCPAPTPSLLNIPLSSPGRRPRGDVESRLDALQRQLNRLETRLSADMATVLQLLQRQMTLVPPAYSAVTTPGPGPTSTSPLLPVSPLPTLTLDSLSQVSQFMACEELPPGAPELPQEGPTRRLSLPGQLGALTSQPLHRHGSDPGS
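Also: peak tail current of the secondary pulse compared with the same well before compound.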

SMILES | hERG current change (%, negative = inhibition) at 10uM
CCOC(=O)N1CCC(N2Cc3cccc(C(=O)N4CCN(c5cccc(Cl)c5)CC4)c3C2=O)CC1 | -63.7%
Cc1c(Br)c([N+](=O)[O-])nn1CC(=O)NCc1ccccc1 | -2.99%
CN1C(=O)S/C(=C/c2cccnc2)C1=O | -0.904%
CCOc1ncccc1C(=O)Nc1cccc(S(=O)(=O)NC2=NCCC2)c1 | -6.34%
CCc1ccc(NC(=O)COn2nnc3ccc(S(=O)(=O)N(C)C)cc32)cc1 | -29.1%
COc1ccc(CNC(=O)c2cccc(NC(=O)c3ccccc3)c2)cc1 | -71.5%
CC(C)c1ccc(CN(C)CC(O)c2ccccc2)cc1.O=C(O)C(=O)O (stereo not drawn) | -18.9%
Cc1c(CC(=O)N2CCN(C(=O)C3COc4ccccc4O3)CC2)c(=O)oc2c(O)c(O)ccc12 (stereo not drawn) | -0.208%
CN(C)S(=O)(=O)c1ccc(C(=O)NCC2(N3CCCCC3)CCCCC2)cc1 | -1.46%
Cc1cccc(N2CCN(C(=O)Cn3cnc4c3c(=O)n(C)c(=O)n4C)CC2)c1C | -26%
COc1cccc(CNC(=O)c2ccccc2SCC(=O)N2CCCC2)c1 | -22.7%
O=C(Cc1csc(NC(=O)Nc2cccc(Cl)c2)n1)NCc1ccccn1 | -5.14%
COc1ccc(CCNc2cc(N3CCN(C(=O)c4ccc(C)cc4)CC3)ccc2[N+](=O)[O-])cc1OC | 8.2%
CC1(C)CC(=O)C(=Cc2cn(-c3ccccc3)nc2-c2ccccc2)C(=O)C1 | -24.1%
CC(C)Cn1cnc2c(c(-c3ccccc3)c(-c3ccccc3)n2Cc2ccco2)c1=N | -73.3%
Cc1ccccc1N=C/C=C1\N(C)c2ccccc2C1(C)C | -70.7%
CCOc1ccccc1CN1CCN(Cc2cc3ccccc3[nH]2)CC1CCO (stereo not drawn) | -59.3%
CCN(CC(=O)NCc1ccc(Cl)cc1)C(=O)CSc1ccccc1F | -19.3%
CC1CN(CCOc2ccccc2-c2ccccc2)CC(C)O1.O=C(O)C(=O)O (stereo not drawn) | -9.99%
COc1ccc(N2CCN(CC(=O)NCc3ccccc3)CC2)cc1 | 0.922%
CC1CCN(CC(=O)Nc2ccccc2C#N)CC1 | 3.06%
O=c1c2cc3c(cc2[nH]c(=S)n1CCN1CCOCC1)OCO3 | 9.66%
CCCn1c(N)c(C(=O)COC(=O)c2c(C)noc2C)c(=O)n(C)c1=O | -21%
CCCCNC(=O)CC1N=C2c3ccccc3N=C(SCC(=O)Nc3cccc(C)c3)N2C1=O (stereo not drawn) | -52.6%

SMILES | hERG current change (%, negative = inhibition) at 10uM
CS(=O)(=O)c1nc(S(=O)(=O)c2ccc(Cl)cc2)c(NCCCN2CCOCC2)s1 | -46.8%
COc1ccc(NC(=O)Nc2nnc(N3CCC(C)CC3)s2)cc1OC | -0.885%
Cc1cc(NS(=O)(=O)c2ccc(NC(=O)c3c(F)c(F)c(F)c(F)c3F)cc2)nc(C)n1 | 4.63%
COc1ccc(-c2c(C#Cc3ccsc3)c3cc(-c4ccc5[nH]ccc5c4)ccc3n2C)cc1 | 24.1%
Cn1c(=O)c2c(nc(CN3CCC(C(N)=O)CC3)n2CCc2ccccc2)n(C)c1=O | 4.44%
O=c1c2ccccc2nc(-c2ccccc2)n1Cc1ccco1 | -30.5%
COc1ccc(C(=O)N2CCN(Cc3ccccn3)CC2)cc1.O=C(O)C(=O)O | -5.82%
CCOc1ccc2nc(COC(=O)c3cccs3)c(C(=O)c3ccccc3)[n+]([O-])c2c1 | 6.46%
Cc1csc(NC(=O)CSc2nncc(=O)n2N)n1 | 19%
NC(=O)c1ccc(CN2CCC(Cc3ccccc3)CC2)cc1 | -57.1%
COc1ccccc1N1CCN(CC(=O)Nc2ccc(C)c(F)c2)CC1 | -23.1%
CCN(c1ccccc1)S(=O)(=O)c1ccc(Cl)c(NC(=O)CN(C)C2CCN(C)CC2)c1 | -38.8%
Cl.OC(CN1CCOCC1)CN(c1ccccc1)c1ccccc1 (stereo not drawn) | -28.5%
CCn1c(CSCc2ccc(C)cc2)nnc1SCC(=O)N1CCN(c2ccccc2)CC1 | -45.4%
Cc1ccc(C2CN(C)CC2C(=O)c2ccc(F)cc2)cc1 (stereo not drawn) | -53.2%
CC(C)(C)c1cc[n+](C2=C([O-])c3ccccc3C(=O)/C2=N\S(=O)(=O)c2cccs2)cc1 | -44%
Cc1ccc(NC(=O)c2ccc(OCC3CCCO3)cc2)c(C)c1 (stereo not drawn) | -9.65%
CC(=O)Oc1ccc2c(C)c(CC(=O)N3CCN(C(=O)C4COc5ccccc5O4)CC3)c(=O)oc2c1C (stereo not drawn) | -69.6%
Cl.OC(CN1C2=NCCN2c2ccccc21)c1ccc2c(c1)OCO2 (stereo not drawn) | -63.6%
CN(C)C(=O)Oc1c(Cl)cc(Cl)c2ccccc12 | -36.2%
CCc1nc(Nc2ccccc2)c2nnn(Cc3ccccc3)c2n1 | 8.23%
CSc1ccc(Cl)c(C(=O)OCC(=O)NCC(C)C)c1 | -21%
CC(Oc1ccccc1)C(=O)N(CCC1=CCCCC1)c1c(N)n(Cc2ccccc2)c(=O)[nH]c1=O (stereo not drawn) | -48.6%
CCOC(=O)Cn1c(C)nc2c(C(=O)OCC)sc(C)c2c1=O | -5%

SMILES | hERG current change (%, negative = inhibition) at 10uM
CCN(CC)CCn1c2c(c(SCC(=O)Nc3cc(C)ccc3C)nc1=O)CCC2 | -61%
CCOc1ccc(NC(=O)CSc2nnc(CCNC(=O)c3ccc(OC)cc3)n2CC)cc1 | -26.7%
COc1ccc(OCCn2c(C)c(/C=N/n3cnnc3)c3ccccc32)cc1 | -0.339%
CC(C)C(NS(=O)(=O)c1cccs1)C(=O)NCc1ccccc1Cl (stereo not drawn) | 0.166%
Cc1cc(N2CCN(c3ccccc3)CC2)nc(NCc2ccccc2)n1 | 4.25%
Cn1c(CSc2nc3ccccc3s2)nnc1SCC(=O)NCc1cccnc1 | -5.4%
O=C(Nc1ccc(Cl)cc1)N1CCOCC1 | 13.8%
CCn1c(CNC(=O)COc2ccc(C(C)C)cc2)nnc1SCC(=O)NC1CCCCC1C (stereo not drawn) | -16.8%
CCOc1ccc(C(=S)N2CCOCC2)cc1 | -13.2%
CCOc1ccc(N(C(=O)c2cnsn2)C(C(=O)NC2CCCCC2)c2ccncc2)cc1 (stereo not drawn) | -69.4%
O=C(CN1CCN(S(=O)(=O)c2ccccc2)CC1)Nc1ccc(Cl)c(Cl)c1 | -16%
Cc1ccc(/C=C2/Sc3ccc(C(=O)N4CCC5(CC4)OCCO5)cc3NC2=O)cc1 | 16.1%
CN(C)c1ccc(NC(=S)NC(=O)/C=C/c2ccc(Cl)cc2)cc1 | 2.39%
CCOC(=O)C1CCN(CC(=O)c2c(C)[nH]c3ccccc23)CC1 | -39.7%
O=C(CC1C(=O)NCCN1Cc1ccoc1)NCc1cccc(OC(F)(F)F)c1 (stereo not drawn) | 1.19%
COc1ccc(N2CCN(C(=O)CCC(=O)N3CCOc4ccc(Cl)cc43)CC2)cc1 | -52.8%
O=C(CN(C1CCCCC1)S(=O)(=O)c1ccc(Cl)cc1)N1CCOCC1 | -59.5%
Cn1cc(CN2CCCC(CO)C2)c(-c2ccc(Oc3ccccc3)cc2)n1 (stereo not drawn) | -26.2%
CC1(C)CC(=O)c2cnc(NC(=O)C3CCCC3)nc2C1 | -12.6%
Cc1ccc(-c2csc(N(CCCN3CCOCC3)C(=O)c3ccco3)n2)cc1.Cl | -19.1%
COc1cc(/C=C/C(=O)O)ccc1OS(=O)(=O)c1c(C)cc(C)cc1C | -43.2%
Cc1cc(Nc2cccc(Br)c2)c2ccccc2n1 | -86.2%
CCn1cc(CN2CCC(n3nccc3NC(=O)c3ccccc3C)CC2)cn1 | -58.2%
O=C(CCC(=O)N1CCN(c2ccc(O)cc2)CC1)c1cccs1 | -3.11%

SMILES | hERG current change (%, negative = inhibition) at 10uM
Cn1c(C2=C(O)CN(c3ccccc3)C2=N)nc2ccccc21 | -13.2%
CCOC(=O)N1CCN(C(=O)c2ccc3nc(-c4ccccc4)c(-c4ccccc4)nc3c2)CC1 | -54.6%
CCN(CC)c1ncnc2c1ncn2Cc1c(Cl)cccc1Cl | 2.93%
CC(C)CSc1nnc2c3ccccc3n(C)c2n1 | -11.9%
O=C(Nc1nc2ccc(Cl)cc2s1)C1CC1 | 28.7%
Cc1ccc(SC[C@H](c2ccccc2)N2CCN(CCc3ccccc3)CCC2=O)cc1 | -74.7%
COc1cccc(NC(=O)c2cnc[nH]2)c1 | 25.1%
O=C(Cc1ccccc1)N1CCN(CC2CC=CCC2)CC1 (stereo not drawn) | -3.05%
COc1cc(C(=O)NCC(=O)N/N=C/c2c(C)[nH]c3ccccc23)cc(OC)c1OC | 15.7%
COc1ccc(C(=O)Nn2cnnc2)cc1OC | 14.6%
O=C(C1CCCN(Cc2ccccc2[N+](=O)[O-])C1)N1CCCC1.O=C(O)C(=O)O (stereo not drawn) | 11.4%
COc1ccc(-c2nnc(NC(=O)c3ccc(S(=O)(=O)N(C)CC4CCCO4)cc3)o2)c(OC)c1 (stereo not drawn) | 10.3%
CC(C)NC(=O)COC(=O)c1cccc(NS(=O)(=O)/C=C/c2ccccc2)c1 | -18%
Cc1ccc2nc3c(c(Nc4ccc(O)cc4)c2c1)CCC3.Cl | -21.2%
CCOc1cccc(-c2nn3c(-c4cc(C)[nH]n4)nnc3s2)c1 | -58.2%
Cc1cc(C)nc(Nc2cccc(Cl)c2)n1.Cl | 21.8%
COc1ccc(C(=O)NC(C)C2CC3CCC2C3)cc1 (stereo not drawn) | 2.42%
CNCc1ccccc1OCc1ccc(F)cc1.Cl | -7.08%
COCCCNC(=O)Cn1cc2c(n1)CCC(C)C2 (stereo not drawn) | 1.99%
Cc1ccc2c(CC(=O)Nc3c(C)n(C)n(-c4ccccc4)c3=O)coc2c1 | -7.21%
CCN(CC(=O)NCc1ccc(Cl)cc1)C(=O)CSc1cccc(C(F)(F)F)c1 | -23.3%
